Sampled rows, rich in hits. Any-hit rate of the full collection: about 3.5%.
TEAD-YAP block = TEAD-YAP interaction inhibition. inhibition, % at 9.12 µM. HEK-TIYL cells, TEAD-Gal4/YAP UAS-luciferase luminescence. 640,000 compounds, 1.4% hits; in the data active means inhibition above about 32%
MITF primary = blocks human microphthalmia-associated transcription factor | 650,000 compounds, 0.91% hits | AlphaScreen MITF homodimerization, bead proximity signal | inhibition, % at 2.6 µM; in the data active means inhibition above about 50%
Target sequence (O75030 whole entry, looked up): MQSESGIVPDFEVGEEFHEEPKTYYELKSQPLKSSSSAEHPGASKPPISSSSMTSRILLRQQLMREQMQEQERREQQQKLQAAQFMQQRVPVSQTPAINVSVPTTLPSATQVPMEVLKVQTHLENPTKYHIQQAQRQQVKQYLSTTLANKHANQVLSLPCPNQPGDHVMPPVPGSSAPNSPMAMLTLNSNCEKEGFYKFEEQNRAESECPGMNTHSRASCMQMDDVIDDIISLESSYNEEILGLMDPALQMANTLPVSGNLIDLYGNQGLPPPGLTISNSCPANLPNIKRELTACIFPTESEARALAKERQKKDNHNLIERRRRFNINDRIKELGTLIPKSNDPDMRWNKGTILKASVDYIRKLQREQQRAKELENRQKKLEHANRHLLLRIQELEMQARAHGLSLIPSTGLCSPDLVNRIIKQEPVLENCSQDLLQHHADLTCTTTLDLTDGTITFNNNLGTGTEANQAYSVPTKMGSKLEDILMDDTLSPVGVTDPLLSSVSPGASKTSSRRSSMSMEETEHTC
GPR151 activ = human GPR151 activation; activation, % at 11.2 µM; 650,000 compounds, 1% hits; Q8TDV0; AID 1508602; PathHunter beta-arrestin GPR151 cells, luminescence; in the data active means activation above about 4.9%
FBW7 activator = activators of human E3 ligase FBW7; normalized activity (activation), % at 26.1 µM; Q969H0; 650,000 compounds, 0.13% hits; AlphaScreen FBW7–phospho-cyclin E peptide binding, activator screen; in the data active means normalized activity above about 1.9%;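 further: purified mutant Fbw7 with reduced substrate affinity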
MITF inh conf = human MITF inhibition, confirmation; shares compounds with MITF primary; AlphaScreen MITF homodimerization, biotin/His-MITF beads; inhibition, % at 2.6 µM; 4,700 compounds, 16% hits; AID 1259372;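 active means inhibition above a cutoff derived from the DMSO control wells, cut at about 28% in these data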;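 further: inhibitors lower the bead chemiluminescence by keeping MITF from dimerizing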
AS interf DR = counter-screen: compounds optically interfering with AlphaScreen; 480 compounds, 6% hits; IC50, µM; AID 1259373; AlphaScreen optical interference counterscreen, cell-free; shares compounds with MITF primary; call rule not given here
AlphaScreen intf2 = optically interferes with AlphaScreen signal | shares compounds with MITF primary | inhibition, % at 2.6 µM | LysRS AlphaScreen counterscreen, signal interference, triplicate | 4,700 compounds, 7.6% hits;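 active means inhibition above a cutoff derived from the DMSO control wells, cut at about 30% in these data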
Each line names hits and unclear results; the compound was inactive in the other large screens (follow-up assays come after a bar, where shown).

CN=c1scc(C)n1/N=C/C1CCCCC1	MITF primary 96.6 | MITF inh conf inactive | AlphaScreen intf2 inactive
COc1ccccc1COCC(O)CNCC12CC3CC(CC(C3)C1)C2 (stereo not given)	MITF primary 64 | MITF inh conf inactive | AlphaScreen intf2 inactive
COc1ccc(CCNc2nc(NCCCN3CCCC3=O)nc3c2ncn3-c2ccsc2)cc1	none
CN1CCN(Cc2nnnn2Cc2ccc(F)cc2)CC1	none
COc1ccccc1N1CCN(C(=O)CSc2nc(N)cc(=O)[nH]2)CC1	none
Cc1ccc(C)c(NC(=O)c2sc3ccccc3c2Cl)c1	none
Cc1cccc(N2CCN(C(=O)c3cc(S(=O)(=O)N4CCOCC4)cn3C)CC2)c1C	none
Cc1ccc(-c2csc3nc(CN(C)C4CCN(C)CC4)[nH]c(=O)c23)cc1	MITF primary 59.5 | MITF inh conf inactive | AlphaScreen intf2 inactive
CC(C)(C)c1cc(Cl)ccc1OCCN1CCNCC1	MITF primary 58.7 | MITF inh conf inactive | AlphaScreen intf2 inactive
O=C(CCCCCn1nnc2ccccc2c1=O)N1CCC(O)(c2cccc(C(F)(F)F)c2)CC1	MITF primary 74 | MITF inh conf inactive | AlphaScreen intf2 inactive
NC(C(=O)O)C(O)c1ccccc1 (stereo not given)	none
COc1ccc(-n2cccc2/C=C2\NC(=O)N(CC(=O)Nc3ccc(C)cc3)C2=O)cc1	none
COc1ccccc1OCC(=O)Nc1nc(CN2CCc3ccccc3C2)cs1	none
Cc1ccc(S(=O)(=O)N2CCc3ccc(NC(=O)C4CCCCC4)cc3C2)cc1	none
O=C(OC1CCOC1=O)c1cc(-c2ccco2)nc2ccccc12 (stereo not given)	MITF primary 75 | MITF inh conf 76 | AS interf DR inactive | AlphaScreen intf2 inactive
CC(=O)Nc1ccc(NC(=O)c2ccc3nc(-c4cccc(C(C)=O)c4)sc3c2)cc1	none
Cc1ccc(C(C)C)c(OCCCCN2CCNCC2)c1	MITF primary 75 | MITF inh conf inactive | AlphaScreen intf2 inactive
CN1CCCN(Cc2cccc(Oc3ccccc3)c2)CC1	MITF primary 55 | MITF inh conf inactive | AlphaScreen intf2 inactive
CCc1cc(NCc2cccs2)n2nc3nc(C)cc(C)c3c2n1	none
COc1ccc(-c2cc(C3CC3)nc(SCC(N)=O)c2C#N)cc1	MITF primary 51.5 | MITF inh conf inactive | AlphaScreen intf2 inactive
COc1ccc(C(CNCC(O)COCC2=CCC3CC2C3(C)C)N(C)C)cc1 (stereo not given)	MITF primary 73 | MITF inh conf inactive | AlphaScreen intf2 31
CCOc1ccccc1N(C)C(=O)c1nn(-c2ccc(OC)cc2)c(=O)c2ccccc12	none
C/C(O)=C(/C#N)c1nc2ccccc2n1C	none
COc1ccc(/C=N/NC(=O)C(=O)Nc2cccc(C(F)(F)F)c2)cc1	none
O=[N+]([O-])c1ccc(CN2CCN(C3CCCC3)CC2)cc1	MITF primary 60.8 | MITF inh conf inactive | AlphaScreen intf2 inactive
Oc1ccc(CNc2ccccc2Cl)c2cccnc12	MITF primary 67.7 | MITF inh conf 51.0 | AlphaScreen intf2 92.1
COc1cc(/C=C2/SC(=Nc3ccccc3)N(c3ccccc3)C2=O)ccc1OC(C)=O	none
CCn1cc(-c2ccc3cnc(Nc4ccc(-n5cnc(N6CCOCC6)n5)cc4)nc3c2Cl)cn1	none
Cc1cc(CSC(=N)N)c(O)c(C)n1	MITF primary 64.7 | MITF inh conf 82.3 | AS interf DR inactive | AlphaScreen intf2 inactive
O=C1N[C@@H](Cc2c[nH]c3ccccc23)C(=O)N2CCN(C(=O)NC3CCCCC3)C[C@H]12	MITF primary 76 | MITF inh conf 72 | AS interf DR inactive | AlphaScreen intf2 inactive
CN1CCN(C(=O)C2CCCN(S(=O)(=O)N3CCCCC3)C2)CC1 (stereo not given)	MITF primary 65 | MITF inh conf inactive | AlphaScreen intf2 inactive
COc1cc(NC(=O)c2ccccc2)c(OC)cc1NC(=O)/C=C/c1ccc2c(c1)OCO2	none
Cc1cc(Br)c(Cl)cc1NC(=O)C1C2CC3OC(=O)C1C3C2 (stereo not given)	none
O=C1CCCN1CCCNCC(=O)N1c2ccccc2Sc2ccccc21	MITF primary 76 | MITF inh conf inactive | AlphaScreen intf2 inactive
c1ccc(OCc2nnc3sc(-c4cccnc4)nn23)cc1	MITF primary 63.6 | MITF inh conf inactive | AlphaScreen intf2 inactive
COc1cc(OC)c(OC)cc1CN1CCN(Cc2c[nH]c3ccccc23)CC1	MITF primary 55.3 | MITF inh conf inactive | AlphaScreen intf2 inactive
O=C(NNc1nc2ccccc2s1)Nc1ccccc1	none
COc1ccc(OC)c(CN2CCN(C3CCCC3)CC2)c1	MITF primary 70 | MITF inh conf inactive | AlphaScreen intf2 inactive
COC(=O)C1=CN(c2ccc(C)c(Cl)c2)C=C(C(=O)OC)C1c1cccs1	MITF primary 57 | MITF inh conf inactive | AlphaScreen intf2 inactive
c1ccn2cc(CN3CCCCC3)nc2c1	MITF primary 82.1 | MITF inh conf inactive | AlphaScreen intf2 inactive
CCc1ccc(OCCN2CCNCC2)cc1	none
CC1CN(CCOc2ccc(F)cc2)CC(C)O1 (stereo not given)	MITF primary 53 | MITF inh conf inactive | AlphaScreen intf2 inactive
CCCNC(=O)c1cnc(NC2CCN(Cc3ccccc3)CC2)s1	MITF primary 74 | MITF inh conf inactive | AlphaScreen intf2 inactive
O=[N+]([O-])c1ccc(NC2CCCCC2)nc1	none
COc1cccc(CN2CCN(Cc3ccc(F)cc3)C(CCO)C2)c1OC (stereo not given)	none
COC(=O)c1cc(NS(=O)(=O)c2ccc3[nH]c(=O)c(=O)[nH]c3c2)cc(C(=O)OC)c1	none
COc1ccc(S(=O)(=O)Nc2ccc3c(c2)CCCN3C(C)=O)c(OC)c1	none
O=C(Nc1cccc(OC(=O)c2cc(S(=O)(=O)N3CCCCC3)ccc2Cl)c1)c1ccco1	none
COc1ccc(C(CNCCC(=O)O)N(C)C)cc1 (stereo not given)	MITF primary 55.1 | MITF inh conf inactive | AlphaScreen intf2 inactive
CCOC(=O)c1c(NC(=O)Cc2cccc3ccccc23)sc2c1CCC2	none
CC(C)CC(C(=O)Nc1ccccc1Cl)N1C(=O)c2ccccc2C1=O (stereo not given)	none
COc1ccc(CN2CCN(Cc3ccc(SC)cc3)CC2)cc1OCc1ccccc1	MITF primary 55.3 | MITF inh conf inactive | AlphaScreen intf2 inactive
CCS(=O)(=O)N1CCN(Cc2cccc(Cl)c2)CC1	MITF primary 59.0 | MITF inh conf inactive | AlphaScreen intf2 inactive
Cc1ccc(OCCN2CC(C)OC(C)C2)c(Cl)c1 (stereo not given)	MITF primary 64.5 | MITF inh conf inactive | AlphaScreen intf2 inactive
CCC(C)c1ccccc1OCCN1CCOCC1 (stereo not given)	MITF primary 83.6 | MITF inh conf inactive | AlphaScreen intf2 inactive
CCN1CCN(CCOc2cccc(C(C)=O)c2)CC1	MITF primary 66 | MITF inh conf inactive | AlphaScreen intf2 inactive
CN(CCC#N)C(=O)COC(=O)CCNC(=O)c1ccc([N+](=O)[O-])cc1	none
COc1ccc(CN2CCN(CCOc3ccccc3C#N)CC2)c(OC)c1OC	MITF primary 69.1 | MITF inh conf inactive | AlphaScreen intf2 inactive
Cc1nc(N2CCOCC2)c2ccsc2n1	MITF primary 82.3 | MITF inh conf inactive | AlphaScreen intf2 inactive

Compound activity: PubChem, The Scripps Research Institute Molecular Screening Center
